A selection: hits, their analogues and other compounds. The true share with any hit is near 2.3%.
M1 PAM – positive allosteric modulators of human M1 muscarinic receptor | P11229 | CHO-K1 hM1, Fluo-8 calcium fluorescence, ACh EC20; 0% = ACh EC20, 100% = maximal ACh | activation, % at 3 µM | 360,000 tested, 0.088% active | AID 588819; in the data active means activation above about 19%, passing the limit was not always enough
Target sequence (P11229 whole entry, looked up): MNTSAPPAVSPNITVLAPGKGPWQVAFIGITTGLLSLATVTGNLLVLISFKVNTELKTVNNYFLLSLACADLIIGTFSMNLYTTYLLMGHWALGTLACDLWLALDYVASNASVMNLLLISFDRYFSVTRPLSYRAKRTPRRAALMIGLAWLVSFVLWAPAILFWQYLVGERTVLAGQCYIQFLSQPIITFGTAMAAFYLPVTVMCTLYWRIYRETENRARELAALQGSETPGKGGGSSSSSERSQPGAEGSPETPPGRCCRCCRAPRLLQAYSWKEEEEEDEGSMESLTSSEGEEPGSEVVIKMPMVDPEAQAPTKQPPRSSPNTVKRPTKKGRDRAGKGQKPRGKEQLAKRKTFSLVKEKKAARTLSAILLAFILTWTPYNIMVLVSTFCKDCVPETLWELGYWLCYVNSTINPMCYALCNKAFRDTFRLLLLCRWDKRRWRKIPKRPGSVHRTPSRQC
CHO-K1 Ca PAM – nonselective activator or artifact in parental CHO-K1 calcium assay; 360,000 tested, 0.02% active; activation, % at 3 µM; ATP EC20, Fluo-8 calcium fluorescence; 0% at ATP EC20, 100% at ATP max;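 active means activation above the run cutoff, the mean activation of all test compounds plus 3 SD, cut at about 40% in these data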;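 further: peak over basal fluorescence ratio in a 140 s read after ATP addition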
M1 ag parental – nonselective activator or artifact in parental CHO-K1 cells; Fluo-8 calcium fluorescence; scaled to maximal ATP response, vehicle zero; activation, % at 3 µM; 360,000 tested, 0.48% active; AID 602248; in the data active means activation above about 15%;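 further: untransfected CHO-K1 host cells lacking M1 receptor as counterscreen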
CHO-K1 Ca antag – nonselective inhibitor or artifact in parental CHO-K1 cells; AID 602250; inhibition, % at 3 µM; 360,000 tested, 0.6% active; ATP-induced calcium, Fluo-8 fluorescence;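 active means inhibition above a per-plate cutoff, the plate's mean sample inhibition plus 3 SD, cut at about 24% in these data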
CHRM1 antagonist – blocks human M1 muscarinic receptor; AID 588852; 360,000 tested, 1.3% active; CHO-K1 hM1, Fluo-8 calcium fluorescence, ACh EC80 antagonist; inhibition, % at 3 µM; P11229;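 active means percent inhibition above its own plate's cutoff, namely the mean of that plate's compound wells plus 3 SD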;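 further: peak over basal fluorescence ratio during 140 s after agonist addition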
CHRM1 agonist – agonists of human M1 muscarinic receptor | P11229 | CHO-K1 hM1, Fluo-8 calcium fluorescence, agonist mode; 0% DMSO, 100% acetylcholine EC100 | activation, % at 3 µM | 360,000 tested, 0.33% active | AID 588814;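 active means activation above the run's mean compound activation plus 3 SD, cut at about 16% in these data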;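 further: peak over basal fluorescence ratio within a 140 s kinetic read after compound addition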
Of the large screens only hits and unclear results are named; the others gave an inactive call.

CCOC(=O)Cc1csc(NC(=O)Nc2ccc(Cl)cc2)n1	M1 ag parental 18
CNC(=O)Nc1cccc(-c2ccnc(C)n2)c1	M1 ag parental 20
O=C(NCc1cccc(C(F)(F)F)c1)C1CCCN(c2cnccn2)C1 (centres undefined)	none
CCCCNC(=O)C1(C)CCCCN1C(=O)c1ccc(C#N)cc1 (centres undefined)	none
Cc1cc(C(=O)COC(=O)c2ccc(O)cc2O)c(C)n1C(C)C	none
COc1ccc(CCNC(=O)c2sc3ccccc3c2Cl)cc1OC	none
Cc1ccc(C)c(N2CCN(C(=O)CCCOc3cc(=O)n(C)c4ccccc34)CC2)c1	CHRM1 antagonist 37
O=C(CCc1nnc2ccc(NCc3ccccc3Cl)nn12)NC1CCCCC1	none
N#CC1=C2SCN(Cc3ccccc3)CN2C(=O)CC1c1cccs1 (centres undefined)	CHO-K1 Ca antag 27
C[C@H]1CN([C@@H](C)CO)C(=O)CCCn2nncc2CO[C@@H]1CN(C)S(=O)(=O)c1cn(C)cn1	none
CCOc1ccc(CN2CCC(Cc3ccccc3)CC2)cc1	CHRM1 antagonist 58
Cc1ccc(-c2c[n+]3c(n2-c2ccccc2)SCC3)cc1	CHRM1 antagonist 54
CC1CCN(CC(=O)Nc2ccc(S(=O)(=O)NC3CC3)cc2)CC1	CHRM1 antagonist 74.0
Cc1nn(Cc2ccccc2)c(Cl)c1/C=C/C(=O)OC(C)C(=O)N1CCCC1 (centres undefined)	CHRM1 antagonist 37
CNC(=O)COC(=O)CCC(=O)c1cccs1	none
CCc1nc2c(OCCn3cccc3)cccn2c1N(C)C(=O)c1ccco1	none
OCCN(CCO)CC(O)CN1c2ccccc2Sc2ccccc21 (centres undefined)	none
COCCNC(=S)N/N=C(\C)c1cccc(OC)c1	none
O=C(Nc1ccc(Cl)cc1)N1CCC(c2nc(-c3ccc(F)cc3)no2)CC1	CHRM1 antagonist 57.9
CN1CCC(OC(=O)COc2ccccc2)CC1	CHRM1 antagonist 51
CO/N=C/c1ccc(Sc2ccccc2N)c([N+](=O)[O-])c1	none
CN(C)c1ccc(NS(=O)(=O)c2cc(Cl)ccc2Cl)cc1	none
O=C(Nc1ccccc1N1CCCC1)C1CCCO1 (centres undefined)	none
O=C(O)CC(CN1C(=O)c2ccccc2C1=O)c1ccccc1 (centres undefined)	none
CN(CC1CCCN(CCc2ccc(Cl)cc2)C1)C(=O)c1ccco1 (centres undefined)	CHRM1 antagonist 34.9
O=C(/C=C/c1ccc2c(c1)S(=O)(=O)N(Cc1ccccc1)[C@H]2CC(=O)N1CCOCC1)N1CCOCC1	none
N#CCCN1CCN(CCC#N)C1=S	CHRM1 agonist 16.1
COc1ccc(NC(=S)N(CCCN2CCCCC2)Cc2cccs2)cc1	CHRM1 antagonist 59
CCCCCCCCCCCCN1[C@@H](CC(=O)OC)c2cc(F)ccc2S1(=O)=O	M1 PAM 31.6
C[N+]1(C)CCC(OC(=O)C(O)(c2ccccc2)C2CCCC2)C1 (centres undefined)	CHRM1 antagonist 97.3
CCN1CCN(c2ccc(NC(=O)CCc3c(C)nc4c(-c5ccc(F)cc5)c(C)nn4c3C)cc2)CC1	CHRM1 antagonist 33.5
Cc1ccc(-n2c3nc(=O)[nH]c(=O)c-3cc3cc([N+](=O)[O-])ccc32)cc1C	CHRM1 antagonist 30
NC(=O)c1ccsc1NC(=O)COC(=O)CCCOc1ccccc1	none
CCOC(=O)c1ccc(N2Cc3ccccc3C2=N)cc1	CHRM1 antagonist 70
CCN(CC)C(=O)Cn1cc(S(=O)(=O)CC(=O)Nc2ccc(C(N)=O)cc2)c2ccccc21	none
CCOC(=O)C1CCCN(c2c(C(=O)c3ccccc3)cnc3ccccc23)C1 (centres undefined)	CHRM1 antagonist 30.0, CHRM1 agonist 38.4
CCN(CC)c1ccc(CN(C(=O)c2cccs2)C2CCS(=O)(=O)C2)cc1 (centres undefined)	none
CC(=O)c1c(N2CCCCC2)nc(=S)n(-c2ccccc2)c1C	none
Cn1c(SCC(=O)Nc2cccnc2Cl)nc2ccccc21	none
COc1ccc(CCNC(=O)c2cccc(S(=O)(=O)N3CCCCCC3)c2)cc1	none
COC(=O)COc1ccc(C(=O)Cn2c(NCCCO)nc3ccccc32)cc1	none
CN(C(=O)CSc1nc2ccccc2n1C)C1CCS(=O)(=O)C1 (centres undefined)	CHRM1 antagonist 29.1
CCSc1nnc(NC(=O)CC)s1	CHRM1 agonist 16
O=C(Cc1coc2ccc3ccccc3c12)Nc1nccs1	CHO-K1 Ca antag 26.0
CN1CCN(C(=O)c2ccccc2N(Cc2ccccc2)S(=O)(=O)c2ccccc2)CC1	CHRM1 agonist 28
CN1/C(=C/C(=O)COC(=O)C2COc3ccccc3O2)C(C)(C)c2ccccc21 (centres undefined)	none
CCOC(=O)c1c(N2C(=O)Nc3ccccc3N2O)n[nH]c1-c1cccc(Cl)c1	CHO-K1 Ca antag 23.8
S=c1[nH]nc(CN2CCCCC2)n1Cc1ccccc1	CHRM1 antagonist 43
CC(C)=CCc1cc(-c2oc3cc(O)cc(O)c3c(=O)c2O)ccc1O	none
CCCNC1=C(C)C(=O)CC1	CHO-K1 Ca antag 24
O=C1CCCC2=C1C1c3ccccc3C(=O)N1c1ccc(C(=O)c3ccccc3)cc1N2 (centres undefined)	CHO-K1 Ca antag 24
O=C(O)c1ccc(CSc2nc3ccc(NC(=O)c4ccccc4C(=O)O)cc3s2)cc1	none
COc1ccc(N(CC(=O)Nc2ccc(OC)cc2OC)S(=O)(=O)c2ccccc2)cc1	none
CC(C)CC1C(=O)N(Cc2cn(CC3CCCCC3)nn2)CCS(=O)(=O)N1Cc1ccc(-c2ccncc2)cc1 (centres undefined)	CHRM1 agonist 19.4
CCn1cnc2sc(C(=O)Oc3cccc(C)c3)c(C)c2c1=O	M1 ag parental 15
CCC1(c2ccccc2)NC(=O)N(CC(=O)Nc2ccccc2N2CCCC2)C1=O (centres undefined)	none
Cc1cc(/C=C2/C(=O)N(C)C(=S)N2C)ccc1N1CCCC1	none
O=C(CN1CCOCC1)Nc1ccccc1Sc1ccc(Cl)cc1	CHRM1 antagonist 22
Cc1ccc(S(=O)(=O)Nc2ccc(O)c3ccccc23)c(C)c1	CHO-K1 Ca antag 27
CCN1CCN(c2ncc(C(=O)N3CCN(c4ccccc4OC)CC3)c3ccccc23)CC1	CHRM1 antagonist 21
CN(C)C(CNC(=O)CCc1nc2cc(Cl)ccc2n(Cc2ccccc2)c1=O)c1ccccc1 (centres undefined)	CHRM1 antagonist 27
